Assay [1] has as its system Zika virus NS2B-NS3 protease (linked construct). Kind of assay: Primary screen NINDS Rhodamine qHTS for Zika virus inhibitors (AID 1347160). For activity change, negative = inhibition: % is set by controls: 0 for no effect and ±100 for the full control effect. Note: nearly all actives have a fitted effect of over 55% in size. Note: potency is the fitted concentration of half-maximal effect. An outline of the steps: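 Aprotinin served as in-plate control. Conditions: 25 nM linked NS2B-NS3, pH 8.0 Tris buffer, titrated compounds, 15 min preincubation and 15 min reaction with 1.5 microM Rhod110 substrate at room temperature.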
A general note: Quantitative high-throughput screening tests each substance at several concentrations.

A short description of assay [2]: OV-KATE Cancer Cell Toxicity qHTS against the NCATS CANVASS Library (AID 1347345). Note: % is set by controls: 0 for no effect and ±100 for the full control effect. An outline of the steps:
(§1)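 Viability was assessed by adding CellTiter-Glo reagent to treated cultures and reading luminescence after 15min at room temperature. Treatment lasted 72 h at 37 degrees C/5% CO2, using an 11-point series on 1000 cells/well.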

Assay [3] can be described thus: HPAF-II Cancer Cell Toxicity qHTS against the NCATS CANVASS Library (AID 1347346). Note: % is set by controls: 0 for no effect and ±100 for the full control effect; nearly all actives have a fitted effect of over 55% in size. An outline of the steps:
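First, HPAF-II cells are plated (1000 cells/well) and held 4 h at 37 degrees C. Next, compounds are pin-transferred as an 11-point series. After 72 h, CellTiter-Glo is added and luminescence measured.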

A short description of assay [4]: OV-SAHO Cancer Cell Toxicity qHTS against the NCATS CANVASS Library (AID 1347348). Note: % is set by controls: 0 for no effect and ±100 for the full control effect; nearly all actives have a fitted effect of over 55% in size. Put shortly: as §1
A short description of assay [5]: HEK293 24hr Apoptosis Induction qHTS against the NCATS CANVASS Library (AID 1347359). Note: 0% is about no effect. An outline of the steps: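 Caspase-3/7 activation measured as luminescence from the DEVD-based Caspase-Glo reagent, 15 min at room temperature, following 24-hour compound treatment of HEK293 cells.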
Assay [6] is described as follows: HEK293 12hr Apoptosis Induction qHTS against the NCATS CANVASS Library (AID 1347361). Note: 0% is about no effect. An outline of the steps: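 Read-out: Caspase-Glo 3/7 luminescence (DEVD substrate), 15 min RT. Preceded by 12 h compound exposure of HEK293, 500 cells/well, 11-pt qHTS titration; doxorubicin titration as control.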
Assay [7] relates to NAD(P)H diaphorase (Clostridium kluyveri). Kind of assay: Diaphorse counterscreen qHTS: Assay Interference Panel against the NCATS CANVASS Library (AID 1347362). Note: 0% is about no effect. Put shortly:
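Counterscreen for coupling-enzyme interference: resorufin fluorescence from resazurin/NADH turnover, read after 5 min at room temperature. Compounds were tested over an 11-point series after 15 min dark preincubation with diaphorase in PBS-Tween.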
(A counterscreen serves to expose hits that act by an unwanted route or on another target.)

For assay [8], the target named is Luciferin 4-monooxygenase (Photinus pyralis) (UniProt P08659). Kind of assay: Firefly luciferase counterscreen qHTS: Assay Interference Panel against the NCATS CANVASS Library (AID 1347363). Note: 0% is about no effect. An outline of the steps: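 Luminescence inhibition readout: compounds (11-point qHTS) sat 15 min at room temperature with substrate mix (0.013 mM luciferin and ATP), then firefly luciferase was added and signal read 5 min later.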

Assay [9] addresses Nuclear receptor subfamily 1 group I member 3 (Homo sapiens) (UniProt Q14994). In words: qHTS for Constitutive Androstane Receptor (CAR) Agonist screened against the NCATS CANVASS Library (AID 1347373).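 Note: every well also contained 1.5 µM PK11195 alongside the test compound; 0% is about no effect.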 Put shortly:
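Cells were plated and allowed to attach for 4hr, then dosed with compound in an 11-point series alongside 1.5uM PK11195. After 24hr at 37C, viability was measured fluorometrically and CAR-driven CYP2B6 reporter luminescence was recorded.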

Assay [10] can be described thus: 10-beta competent E. coli microbial cell viability qHTS against the NCATS CANVASS Library (AID 1347376). Note: 0% is about no effect. An outline of the steps: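 Bacterial suspension diluted to 0.2 OD was dosed with compounds, 11-point series, then held overnight at 37C. BacTiter-Glo reagent was added, and after 20 min at room temperature ATP-dependent luminescence was measured.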
Assay [11] can be described thus: qHTS for H2AX Agonists against the NCATS CANVASS Library (AID 1347378). Note: 0% is about no effect. An outline of the steps:
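CHO-K1 cells were plated overnight at 37C, then exposed to compounds (concentration series, 0.76% DMSO final) for 3 hr at 37C. Lysates received Eu-cryptate anti-pH2AX (S139) and d2 anti-H2AX antibodies; after 24 hr at room temperature, TR-FRET 665/620 nm ratio was read.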

The nature of assay [12]: Inflammasome Signaling qHTS Counterscreen: IL-1-beta AlphaLISA counterscreen against the NCATS CANVASS Library (AID 1347381).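 Note: cell-free check with purified IL-1β in medium and no THP-1 cells; 0% is about no effect.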 An outline of the steps: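 Purified IL-1-beta (4 pg/well) + compound, 11-pt conc. series; acceptor beads 6 ug/mL + biotin-Ab 0.6 nM final, 1 h RT; SA-donor 24 ug/ml final, 30 min dark RT; read ex 680/em 615.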
The nature of assay [13]: Primary qHTS for small molecule stabilizers of the endoplasmic reticulum resident proteome: Secreted ER Calcium Modulated Protein (SERCaMP) assay (AID 1508630). Note: % is set by controls: 0 for no effect and ±100 for the full control effect. An outline of the steps: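 The SH-SY5Y reporter protocol was run at 3 concentrations up to 38.3 uM (primary) or 11 concentrations (follow-up): 16 h compound, 100 nM thapsigargin for 4 h, then extracellular luciferase luminescence.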

For assay [14], the target named is Glucocorticoid receptor (Homo sapiens) (UniProt P04150). In words: GR-GFP Redistribution (AID 450;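 active = compounds whose dose series gives a full or clear partial fitted curve of increased nuclear translocation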; note: potency is the fitted concentration of half-maximal effect). Conditions: U2OS GR-GFP nuclear translocation, laser cytometry, 2 h.
Assay [15] has the same target. Kind of assay: GR-EFC Redistribution (AID 451; calls by dose curve; note: potency is the fitted concentration of half-maximal effect). To be noted: CHO-K1 GR-EFC translocation, beta-gal luminescence, 2 h. An outline of the steps:
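Translocation of GR-ED fusion to nuclear EA restores b-gal, read by luminescence after 1 h room-temperature detection. Engineered CHO-K1 biosensor cells, 1,000/well, exposed 2 h at 37 C to titrations up to 46 uM final.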

The target in assay [16] is Mitogen-activated protein kinase 10 (Mus musculus) (UniProt Q61831). In words: JNK3 AlphaScreen Assay (AID 530; active = well fitted curve in either direction with a large enough effect, not every such curve was filed as active;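 note: kinase came from lysate of stimulated human HepG2 cells; signal reports phosphorylation of biotinylated GST-cJun 1-79 at Ser73 with 10 µM ATP; % is set by controls: 0 for no effect and ±100 for the full control effect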). Put shortly:
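qHTS titrations with 15 min compound pre-incubation before adding ATP (10 uM final). Read-out: AlphaScreen of Ser73-phosphorylated biotin-GST-cJun using HepG2 lysate JNK3 activated by IL-1β and TNFα.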

The target in assay [17] is 3',5'-cyclic-AMP phosphodiesterase 4B (Homo sapiens) (UniProt Q07343). In words: qHTS Assay for Inhibitors of PDE-IV (AID 607; active = well fitted activation curve with a large enough effect in the main read-out, with a control signal flat, not every such curve was filed as active; note: % of control where 0% means no effect). Put shortly:
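ACTOne HEK293 cells carry a modified cAMP-gated CNG channel and express endogenous PDE4; plated 1000 cells/well, compounds up to 22.9 uM final. Membrane-potential dye fluorescence (ex 535/em 590) was read; parental cells received 10 uM forskolin + 100 uM RO 20-1724.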

Assay [18] can be described thus: qHTS Assay for Lipid Storage Modulators (AID 1519; calls by dose curve). To be noted: Drosophila S3 cells, BODIPY lipid droplet/cell ratio, laser cytometry, cells loaded with oleic acid; for activity change, negative = inhibition: at 57.5 µM (top of the series). An outline of the steps: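 Cells seeded at 5,000 per well were treated with compounds over a concentration series and loaded with oleic acid (400 uM, as added). Lipid droplet fluorescence (488 nm excitation, 500-530 nm channel) was read by laser-scanning cytometry and normalized to 20 uM Triacsin C.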

Assay [19] addresses DNA dC->dU-editing enzyme APOBEC-3G (Homo sapiens) (UniProt Q9HC16). Kind of assay: qHTS for inhibitors of Vif-A3G interactions: Validation (AID 588379). Note: 0% is about no effect. An outline of the steps:
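Yellow fluorescence (Ex 488, Em 500-530) of Vif-coexpressing HeLa A3G-eYFP cells, scanned by Acumen cytometer, reports blocked A3G degradation. Cells plated at 700/well overnight at 37 deg C before compound addition, then a further overnight compound incubation at 37 deg C.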

Setting [20] is: measured here: cell count channel max response.
The mark [21] stands for this setting: measured here: lipid channel max response.

Results filed as inconclusive are left out. The source made the active and inactive calls. Unless noted, calls come from the whole dose curve; as a rule, active = well fitted curve in the direction sought with a large enough effect; inconclusive = small, poorly fitted or top-dose-only effect, or another doubt; inactive = no such curve, though single readings can be large; an effect the other way counts as inactive or inconclusive.

Chain of Luciferin 4-monooxygenase (Photinus pyralis) (P08659 whole entry, looked up): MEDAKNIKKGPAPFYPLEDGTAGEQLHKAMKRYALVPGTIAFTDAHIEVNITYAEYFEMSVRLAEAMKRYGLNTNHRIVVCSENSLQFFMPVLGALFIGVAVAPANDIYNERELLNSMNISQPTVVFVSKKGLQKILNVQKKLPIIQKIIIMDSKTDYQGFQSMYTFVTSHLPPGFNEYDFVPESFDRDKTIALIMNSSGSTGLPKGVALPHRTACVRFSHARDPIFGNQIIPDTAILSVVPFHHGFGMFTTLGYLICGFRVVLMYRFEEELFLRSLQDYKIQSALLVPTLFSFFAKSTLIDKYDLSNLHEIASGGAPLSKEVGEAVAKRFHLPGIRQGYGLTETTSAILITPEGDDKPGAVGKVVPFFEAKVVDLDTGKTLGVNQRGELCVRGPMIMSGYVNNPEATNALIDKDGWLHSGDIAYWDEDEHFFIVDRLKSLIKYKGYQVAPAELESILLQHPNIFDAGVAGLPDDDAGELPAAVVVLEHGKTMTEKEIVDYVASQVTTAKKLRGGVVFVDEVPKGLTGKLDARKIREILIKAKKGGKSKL
Chain of Nuclear receptor subfamily 1 group I member 3 (Homo sapiens) (Q14994 whole entry, looked up): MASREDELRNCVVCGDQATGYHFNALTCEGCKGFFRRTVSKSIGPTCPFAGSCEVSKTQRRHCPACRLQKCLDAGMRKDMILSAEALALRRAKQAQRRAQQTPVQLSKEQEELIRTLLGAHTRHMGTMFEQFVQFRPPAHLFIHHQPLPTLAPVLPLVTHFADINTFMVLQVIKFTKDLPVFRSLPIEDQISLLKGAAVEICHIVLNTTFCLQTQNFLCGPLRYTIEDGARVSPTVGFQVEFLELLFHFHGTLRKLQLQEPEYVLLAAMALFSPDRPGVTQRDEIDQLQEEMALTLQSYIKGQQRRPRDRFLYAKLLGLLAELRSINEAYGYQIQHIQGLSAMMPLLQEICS
Chain of Glucocorticoid receptor (Homo sapiens) (P04150 whole entry, looked up): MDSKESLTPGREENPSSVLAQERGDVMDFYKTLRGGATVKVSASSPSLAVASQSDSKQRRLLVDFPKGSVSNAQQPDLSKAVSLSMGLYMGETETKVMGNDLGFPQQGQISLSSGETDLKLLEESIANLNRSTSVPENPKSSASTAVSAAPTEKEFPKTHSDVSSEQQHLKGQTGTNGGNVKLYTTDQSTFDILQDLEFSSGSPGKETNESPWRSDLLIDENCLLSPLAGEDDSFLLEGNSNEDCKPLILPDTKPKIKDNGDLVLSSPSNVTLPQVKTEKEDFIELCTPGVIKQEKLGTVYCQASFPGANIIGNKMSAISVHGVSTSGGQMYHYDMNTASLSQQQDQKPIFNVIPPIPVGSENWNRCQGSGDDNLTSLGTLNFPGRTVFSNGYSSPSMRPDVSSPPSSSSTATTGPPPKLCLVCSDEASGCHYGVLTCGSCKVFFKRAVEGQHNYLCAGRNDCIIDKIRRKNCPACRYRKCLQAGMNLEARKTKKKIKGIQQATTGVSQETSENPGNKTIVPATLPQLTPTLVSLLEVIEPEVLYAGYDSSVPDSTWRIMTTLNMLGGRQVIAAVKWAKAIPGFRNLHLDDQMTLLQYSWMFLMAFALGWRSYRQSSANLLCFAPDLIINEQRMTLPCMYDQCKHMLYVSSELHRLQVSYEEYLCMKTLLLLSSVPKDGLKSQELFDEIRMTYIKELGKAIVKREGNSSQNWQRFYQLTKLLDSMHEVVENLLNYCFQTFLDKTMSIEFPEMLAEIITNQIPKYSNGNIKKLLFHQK
Chain of DNA dC->dU-editing enzyme APOBEC-3G (Homo sapiens) (Q9HC16 whole entry, looked up): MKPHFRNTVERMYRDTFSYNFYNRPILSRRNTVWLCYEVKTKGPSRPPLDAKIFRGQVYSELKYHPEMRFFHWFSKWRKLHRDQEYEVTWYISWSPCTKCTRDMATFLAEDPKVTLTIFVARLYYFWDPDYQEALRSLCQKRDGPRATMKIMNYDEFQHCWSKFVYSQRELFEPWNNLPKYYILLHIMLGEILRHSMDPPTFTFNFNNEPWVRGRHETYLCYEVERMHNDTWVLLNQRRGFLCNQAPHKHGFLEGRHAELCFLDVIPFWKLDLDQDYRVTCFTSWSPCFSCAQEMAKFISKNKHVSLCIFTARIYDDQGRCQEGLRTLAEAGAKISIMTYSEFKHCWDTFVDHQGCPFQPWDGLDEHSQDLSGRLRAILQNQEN
Chain of 3',5'-cyclic-AMP phosphodiesterase 4B (Homo sapiens) (Q07343 whole entry, looked up): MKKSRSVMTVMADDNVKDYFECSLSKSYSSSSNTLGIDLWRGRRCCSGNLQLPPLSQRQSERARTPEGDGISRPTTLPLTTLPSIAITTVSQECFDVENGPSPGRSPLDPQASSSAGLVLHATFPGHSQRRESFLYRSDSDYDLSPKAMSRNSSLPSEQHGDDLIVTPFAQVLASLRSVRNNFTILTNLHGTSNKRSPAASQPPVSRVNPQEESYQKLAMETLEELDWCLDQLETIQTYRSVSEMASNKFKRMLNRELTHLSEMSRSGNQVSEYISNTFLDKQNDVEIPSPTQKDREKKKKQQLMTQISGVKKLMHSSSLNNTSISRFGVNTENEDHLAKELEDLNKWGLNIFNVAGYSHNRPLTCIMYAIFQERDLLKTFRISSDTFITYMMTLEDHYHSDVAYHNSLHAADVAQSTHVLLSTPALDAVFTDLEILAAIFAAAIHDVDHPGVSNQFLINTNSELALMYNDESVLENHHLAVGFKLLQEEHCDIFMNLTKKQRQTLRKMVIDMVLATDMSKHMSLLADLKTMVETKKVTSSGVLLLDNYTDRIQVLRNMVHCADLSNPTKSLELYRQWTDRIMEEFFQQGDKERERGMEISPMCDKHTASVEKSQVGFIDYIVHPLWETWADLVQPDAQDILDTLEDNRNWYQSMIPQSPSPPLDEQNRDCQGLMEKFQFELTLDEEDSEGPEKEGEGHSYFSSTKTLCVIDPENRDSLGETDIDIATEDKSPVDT

Regarding `CC[C@@H]1CN2CC[C@@]3(O)C(=Nc4cccc(OC)c43)[C@@H]2C[C@@H]1/C(=C\OC)C(=O)OC`, the Potency result in assay [1], in [2], in [3], in assay [4], in [5] and in [6] was “inactive” throughout. Also, the Potency entry in [11] was “inactive”. Also, the outcome in assay [7], in assay [8], in [9], in assay [10] and in assay [12] was inactive.

Turning to `CC[C@H](C)[C@H](NC(=O)[C@H](CCCN=C(N)N)NC(=O)[C@H](CCCN=C(N)N)NC(=O)[C@H](CC(C)C)NC(=O)[C@H](Cc1ccccc1)NC(=O)CNC(=O)CNC(=O)[C@@H](N)Cc1ccc(O)cc1)C(=O)O`, in assay [13], the activity change, negative = inhibition was -13% [at 3.88 µM] (inactive).

As for `CC1=CC(=O)C2=C(C)C[C@H](O)[C@@H]3[C@H](OC(=O)[C@@H]3C)[C@@H]12`, in [1], the Potency is 49.3 µM (active). Also, the Potency result in [2], in [3], in assay [4], in [5], in assay [6] and in assay [11] was “inactive” in each case. The compound was called inactive in assay [7], in assay [8], in [9], in [10] and in assay [12].

With `C[C@]12CC(O)C3[C@@H](CCC4C[C@@H](O)CC[C@@]43CO)[C@@]1(O)CCC2C1=CC(=O)OC1` (some centres undefined), in [1], the Potency is 62.1 µM (active). Moreover, the Potency entry in [2], in assay [3], in assay [4], in [5], in assay [6] and in assay [11] was “inactive” in each case. The compound was classed as inactive in assay [7], in assay [8], in [9], in assay [10] and in assay [12].

Regarding H-YGGFLRKYPK-OH, the activity change, negative = inhibition in [13] is -17% [at 3.88 µM] (inactive).

With `CCCN(C/C=C/I)C1CCc2ccc(O)cc2C1` (centres undefined), the Potency result in [13] is “inactive”.

As for `CC(=O)O[C@@H]1CN2CCC1CC2`, the Potency in assay [14] and in [15] was > 46 µM (inactive) in each case. Further, the compound was classed as inactive in assay [16]. Besides, the Potency result in assay [17], in [19] and in assay [13] was “inactive” in each case. In addition, the activity change, negative = inhibition in [18] is 2.83% (inactive). Besides, the max response in [18] (setting [20]) is -10.5%; in assay [18] (setting [21]) it was -8.98%.

Turning to `Cc1o[nH]c(=O)c1C[C@@H](N)C(=O)O`, the Potency in assay [14] and in assay [15] was > 46 µM (inactive) throughout. Moreover, the compound was called inactive in assay [16]. Moreover, the Potency entry in assay [17], in assay [19] and in assay [13] was “inactive” throughout. For the same compound, the activity change, negative = inhibition in assay [18] is -2.31% (inactive). Also, the max response is -0.22% in assay [18] (setting [20]) and 0.175% in assay [18] (setting [21]).

On to `CCN1C[C@]2(C)CC[C@H](O)[C@]34C1C(C[C@H]23)[C@@]12CC[C@H](CC14)[C@](O)(COC(=O)c1ccc(OC)c(OC)c1)[C@H]2O` (some centres undefined), for which the Potency entry in [1], in assay [2], in assay [3], in assay [4], in assay [5] and in [6] was “inactive” throughout. Moreover, in assay [11], the Potency entry was “inactive”. The result in [7], in assay [8], in assay [9], in assay [10] and in assay [12] was inactive.

Values taken from PubChem BioAssay (NCATS).
